# Screens as filed in PubChem.
# USP8 inh – human USP8 deubiquitinase inhibition; P40818; inhibition, % at 20 µM; 4.2% of 47,000 active; purified USP8, Ub-rhodamine cleavage fluorescence, 30 min
# Target sequence (P40818 whole entry, looked up): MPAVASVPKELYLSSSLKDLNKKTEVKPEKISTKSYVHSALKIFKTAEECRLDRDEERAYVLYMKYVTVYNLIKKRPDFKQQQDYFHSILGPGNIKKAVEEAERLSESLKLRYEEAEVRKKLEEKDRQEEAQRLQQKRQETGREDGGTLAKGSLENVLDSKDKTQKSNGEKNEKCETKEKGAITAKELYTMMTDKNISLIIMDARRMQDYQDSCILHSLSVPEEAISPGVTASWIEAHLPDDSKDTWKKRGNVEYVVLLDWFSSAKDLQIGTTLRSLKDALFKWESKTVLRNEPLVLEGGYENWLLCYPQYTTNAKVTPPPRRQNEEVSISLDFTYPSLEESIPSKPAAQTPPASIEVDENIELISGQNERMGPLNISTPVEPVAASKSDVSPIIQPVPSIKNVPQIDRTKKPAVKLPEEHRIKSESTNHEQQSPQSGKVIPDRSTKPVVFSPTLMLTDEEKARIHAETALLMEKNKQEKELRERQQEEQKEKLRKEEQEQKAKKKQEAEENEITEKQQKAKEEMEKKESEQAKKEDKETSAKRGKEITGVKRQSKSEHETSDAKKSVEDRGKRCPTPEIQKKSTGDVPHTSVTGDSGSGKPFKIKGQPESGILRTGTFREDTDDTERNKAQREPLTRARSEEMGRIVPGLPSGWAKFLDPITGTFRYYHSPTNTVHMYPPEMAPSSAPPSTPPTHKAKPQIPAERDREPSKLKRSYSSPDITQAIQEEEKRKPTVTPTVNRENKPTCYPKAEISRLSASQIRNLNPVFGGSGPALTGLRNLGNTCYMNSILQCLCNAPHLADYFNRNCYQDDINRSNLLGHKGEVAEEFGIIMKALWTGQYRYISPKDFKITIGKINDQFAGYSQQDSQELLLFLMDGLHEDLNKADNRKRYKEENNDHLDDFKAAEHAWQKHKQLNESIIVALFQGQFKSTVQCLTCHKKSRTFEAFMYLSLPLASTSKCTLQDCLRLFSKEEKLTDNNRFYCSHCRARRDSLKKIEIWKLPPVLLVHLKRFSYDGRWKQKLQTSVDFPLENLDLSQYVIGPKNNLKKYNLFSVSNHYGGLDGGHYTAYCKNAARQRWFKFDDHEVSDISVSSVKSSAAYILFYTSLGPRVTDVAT
# USP17 inh – blocks human USP17 ubiquitin-rhodamine cleavage; A8MUK1; purified USP17, Ub-rhodamine cleavage fluorescence, 3 h; inhibition, % at 50 µM; 6.5% of 47,000 active
# USP30 block – inhibitors of human USP30 deubiquitinase; Q70CQ3; purified USP30, Ub-rhodamine cleavage fluorescence; 5.3% of 47,000 active; inhibition, % at 25 µM
# USP28 block – blocks human USP28 ubiquitin-rhodamine cleavage; 3% of 47,000 active; inhibition, % at 25 µM; purified USP28, Ub-rhodamine cleavage fluorescence, 30 min
# Numbers stand for hits; . = inactive; / = no result shown. The list is not random: actives were taken first. Their share in the collection is about 13%. Cut-off read from the data, not from the text of the source: active = inhibition above about 30%; inactive = the rest.
SMILES,USP8 inh,USP17 inh,USP30 block,USP28 block
CCC(C(=O)Nc1ccc(C)cc1C)n1c(C)nc2onc(C)c2c1=O (stereo unspecified),.,30.9,38.3,.
O=C(Cn1ccc2ccn(Cc3ccccc3)c2c1=O)NC1CCCC1,.,39,.,.
O=C(CSc1nc2c(cnn2-c2ccccc2)c(=O)[nH]1)Nc1ccc(Cl)cc1F,80,.,30,.
Cc1cc(=O)oc2cc(OCC(=O)NC(C)CCc3ccccc3)ccc12 (stereo unspecified),.,.,.,.
CN1[C@@H](CCC(=O)N2CCC(O)CC2)CNC(=O)[C@@H]2[C@H]1CCN2Cc1cccc(OC(F)(F)F)c1,35,.,.,.
Cc1ccc(Cl)cc1NC(=O)CSc1ncnc2c1oc1ccccc12,.,31,.,.
Cc1ccc(CC(=O)Nc2ccc(C)cc2-c2n[nH]c(C3CC3)n2)cc1,64,.,.,.
Cc1ccc(-n2ncc3c2ncn2c(C)nnc32)cc1C,.,.,45.0,.
CC(=O)N1CCN(Cc2cc3c(C)nn(-c4ccc(F)cc4)c3[nH]c2=O)CC1,.,.,.,.
Cc1ccccc1Cn1c(C(=O)O)c(CNCc2cccnc2)c2ccccc21,.,.,.,.
Nc1c(-c2nc(-c3ccc(F)cc3)no2)nnn1-c1ccccc1F,34.8,.,.,.
NCc1ccc(C(=O)N2CCC3(CC2)C(=O)Nc2ccccc23)cc1,85.4,.,.,.
O=C(Nc1ccc(F)cc1F)c1ncoc1-c1cccs1,.,.,.,.
CCOc1cccc2nnc(NC(=O)Nc3cccc(F)c3)n12,.,.,.,.
Brc1ccc(C2(c3nnc(-c4ccc5c(c4)OCCO5)o3)CCOCC2)cc1,.,.,.,.
Cc1cc(NC(=O)c2ccc(C(=O)Nc3cc(C)on3)s2)no1,.,.,.,.
N#Cc1ccc(NC(=O)Nc2cccn(Cc3ccc(F)cc3)c2=O)cc1,95,93,.,84
C/C1=C/CC(O)/C=C/C(C)C(O)C(C)/C=C(\C)C(=O)c2c(O)c(C)cc3c2C(=O)C(Cl)=C(NC(=O)\C=C/C=C/C=C\C(C)C(O)CC1=O)C3=O (stereo unspecified),.,74.1,.,.
Cc1cc(C(=O)NC2(O)C(=O)c3ccccc3C2=O)n(C)n1,81.9,94.1,35.9,.
COc1ccccc1-c1noc(Cn2ccn3nc(-c4ccc(F)cc4)cc3c2=O)n1,.,.,.,.
CCN(c1ccccc1)S(=O)(=O)N1CCCC(C(=O)NCCC2=CCCCC2)C1 (stereo unspecified),.,.,.,.
COc1ccc(CCNCc2c(C(=O)O)n(Cc3ccccc3C)c3cc(C)ccc23)c(OC)c1,.,.,.,.
Cc1cccc(S(=O)(=O)N2CC3CN(C(=O)CC4CCCC4)CC(C2)O3)c1,.,.,.,.
CCOC(=O)c1cn(C2CC2)c2cc(N3CCNCC3)c([N+](=O)[O-])cc2c1=O,.,.,58,36
Cc1c(NC(=O)COc2ccc(C3CCCCC3)cc2)cccc1-c1nc2ncccc2o1,.,43,.,.
SMILES,USP8 inh,USP17 inh,USP30 block,USP28 block
COc1ccc(Nc2ncnc3c2c(-c2ccccc2)cn3-c2ccc(F)cc2)cc1Cl,.,.,.,.
Cc1ccccc1CC(=O)Nc1nnc(C2CC2)s1,.,41,.,.
COc1ccccc1CNC(=O)c1cnc(Nc2ccccc2OC)c2ccccc12,.,.,.,.
CCOc1cc(NC(=O)C2CC2)c(OCC)cc1NC(=O)c1cccs1,.,.,.,.
CCc1ccc(Oc2cc3n(c(=O)n2)CCc2cc(OC)c(OC)cc2-3)cc1,.,.,.,.
Cc1ccc(C(=O)NCCC(c2ccccc2)c2ccccc2)o1,.,.,.,31
Cc1cc(OCC(=O)Nc2ccccc2F)nc(N2CCCCCC2)n1,.,.,.,.
NC(=O)c1ccccc1NCc1cc(=O)n2cc(Cl)ccc2n1,.,.,.,.
CCN(CC)C(=O)Cn1cc(C(=O)C(=O)NCc2ccccc2Cl)c2ccccc21,.,.,45.5,.
Cc1ccc(-c2c3c(=O)n(C)c(=O)n(C)c3cn2-c2ccc3c(c2)OCCO3)cc1,63,.,.,.
COc1ccc(F)cc1S(=O)(=O)N(C)CC(=O)N1CCCCCC1,.,.,.,.
COc1ccc(CCNC(=O)c2cnn(-c3ccc(F)cc3)c2C2CCNCC2)c(OC)c1,.,.,.,.
CC(C(=O)Nc1ccccc1)n1cnc2nc(N3CCCCC3)ncc2c1=O (stereo unspecified),.,69.5,.,.
Cc1ccc(Cn2nnc3c(=O)[nH]c(C4CCN(S(=O)(=O)c5ccc(S(=O)(=O)NC6CC6)cc5)CC4)nc32)cc1,.,.,42.6,.
O=S(=O)(c1cccnc1)N1C[C@H](OCC2CC2)[C@H]2OCCC[C@H]21,.,.,.,.
O=C(Nc1ccc2c(c1)OCCO2)c1cc(-c2ccccn2)nc2ccccc12,.,.,.,.
COc1ccc(NC(=O)COc2cccc(-c3noc(-c4ccco4)n3)c2)cc1,.,.,.,.
CC(C)c1nc2ccccc2c2nn(CC(N)=O)c(=O)n12,.,.,.,.
O=C(Nc1ccc(F)cc1)N1CCC(CN2CCOCC2)CC1,.,.,.,.
Cc1ccc(S(=O)(=O)N2CCN3C(=O)[C@@H](Cc4ccccc4)N(C)C(=O)[C@@H]3C2)cc1,.,.,31,.
Cc1cccc(S(=O)(=O)Nc2ccc(N3CCN(C)CC3)c(C(=O)O)c2)c1,89,.,.,.
COc1cccc(C(=O)NCC(c2cccnc2)S(=O)(=O)c2ccccc2)c1 (stereo unspecified),.,.,/,/
Cc1cc(C)n(CC(C)N2CCC(n3nccc3NC(=O)CCCc3ccccc3)CC2)n1 (stereo unspecified),.,.,.,.
C=C(C)CSc1nc(Cc2ccccc2)nc2sc3c(c12)CC(C)(C)OC3,.,.,.,33
COc1ccc(CCNC(=O)Cn2c(=O)n(C3CCCCC3)c(=O)c3ccccc32)cc1OC,.,.,.,.
SMILES,USP8 inh,USP17 inh,USP30 block,USP28 block
O=C(CC(c1ccc(F)cc1)N1Cc2ccccc2C1=O)NCc1ccco1 (stereo unspecified),.,.,.,.
O=c1c2[nH]c3ccc(Br)cc3c2ncn1CCN1CCNCC1,.,38,40,.
COc1ccc(-c2nc(Cn3nnc(C(=O)Nc4ccc(C)cc4C)c3N)c(C)o2)cc1,.,.,57,.
O=C(c1nnn(Cc2ccc(Cl)cc2)c1-n1cccc1)N1CCSCC1,.,.,.,36
O=C(NCc1ccco1)c1ccc2c(=O)n(Cc3ccco3)c(=O)[nH]c2c1,.,40.2,.,.
COC(=O)c1ccc2c(=O)n(CCCCCC(=O)NCCc3ccc(OC)c(OC)c3)c(=O)[nH]c2c1,46,.,46,.
O=C(Cc1cccs1)Nc1cc(F)c2nc(N3CCOCC3)ccc2c1,.,62,.,.
COc1cccc(S(=O)(=O)N2CCC(c3ncc(C)[nH]3)C2)c1 (stereo unspecified),.,.,.,.
N#Cc1ccc(NC(=O)Nc2cccn(Cc3c(F)cccc3Cl)c2=O)cc1,89,78,.,41
